Measured values from PubChem BioAssay (NCATS).
Inconclusive results are not listed. Where a call stands in place of a potency, no number is given. Active and inactive are the calls of the source. Calls come from the whole dose curve; as a rule, active = well fitted curve in the direction sought with a large enough effect; inconclusive = small, poorly fitted or top-dose-only effect, or another doubt; inactive = no such curve, though single readings can be large; an effect the other way counts as inactive or inconclusive.

Legend:
MCC-13 = assay: qHTS assay to identify novel small-molecules to repurpose for Merkel cell carcinoma treatment (AID 1296009); conditions: MCC and control cell lines, CellTiter-Glo viability, 72 h; series mostly up to 46 µM; note: nearly all actives have a fitted effect of over 60% in size
Procedure, shortened: (§1)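 Cell viability measured by CellTiter-Glo following 72 hr compound treatment at 37 degree celsius, with NPC and MIPE libraries tested in 8- and 11-point concentration series.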

MCC-26 = assay: as above; conditions: MCC and control cell lines, CellTiter-Glo viability, 72 h; series mostly up to 46 µM
Procedure, shortened: as §1

MKL-1 = assay: as above; conditions: MCC and control cell lines, CellTiter-Glo viability, 72 h; series mostly up to 46 µM
Procedure, shortened: as §1

MKL-2 = assay: as above; conditions: MCC and control cell lines, CellTiter-Glo viability, 72 h; series mostly up to 46 µM
Procedure, shortened: as §1

UISO = assay: as above; conditions: MCC and control cell lines, CellTiter-Glo viability, 72 h; series mostly up to 46 µM
Procedure, shortened: as §1

C33A = assay: Primary qHTS to identify gynecologic anti-cancer compounds using libraries of approved drugs and bioactive compounds (AID 1345084); conditions: Gynecologic cancer cell panel viability, ATPlite luminescence, 48 h; series mostly up to 57.5 µM; note: nearly all actives have a fitted effect of over 55% in size; note: potency is the fitted concentration of half-maximal effect
Procedure, shortened: (§2)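 Cell viability after 48 h drug treatment, ATPlite luminescence readout; five doses.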

CAOV3 = assay: as above; conditions: Gynecologic cancer cell panel viability, ATPlite luminescence, 48 h; series mostly up to 57.5 µM
Procedure, shortened: as §2

CASKI = assay: as above; conditions: Gynecologic cancer cell panel viability, ATPlite luminescence, 48 h; series mostly up to 57.5 µM
Procedure, shortened: as §2

Es-2 = assay: as above; conditions: Gynecologic cancer cell panel viability, ATPlite luminescence, 48 h; series mostly up to 57.5 µM
Procedure, shortened: as §2

HeLa = assay: as above; conditions: Gynecologic cancer cell panel viability, ATPlite luminescence, 48 h; series mostly up to 57.5 µM
Procedure, shortened: as §2

Hek293T = assay: as above; conditions: Gynecologic cancer cell panel viability, ATPlite luminescence, 48 h, control line for the selectivity index; series mostly up to 57.5 µM
Procedure, shortened: as §2

JEG-3 = assay: as above; conditions: Gynecologic cancer cell panel viability, ATPlite luminescence, 48 h; series mostly up to 57.5 µM
Procedure, shortened: as §2

OV90 = assay: as above; conditions: Gynecologic cancer cell panel viability, ATPlite luminescence, 48 h; series mostly up to 57.5 µM
Procedure, shortened: as §2

PA-1 = assay: as above; conditions: Gynecologic cancer cell panel viability, ATPlite luminescence, 48 h; series mostly up to 57.5 µM
Procedure, shortened: as §2

SKOV3 = assay: as above; conditions: Gynecologic cancer cell panel viability, ATPlite luminescence, 48 h; series mostly up to 57.5 µM
Procedure, shortened: as §2

Tov-21-G = assay: as above; conditions: Gynecologic cancer cell panel viability, ATPlite luminescence, 48 h; series mostly up to 57.5 µM
Procedure, shortened: as §2

Tov112D = assay: as above; conditions: Gynecologic cancer cell panel viability, ATPlite luminescence, 48 h; series mostly up to 57.5 µM
Procedure, shortened: as §2

WaGa = assay: qHTS assay to identify novel small-molecules to repurpose for Merkel cell carcinoma treatment (AID 1296009); conditions: MCC and control cell lines, CellTiter-Glo viability, 72 h; series mostly up to 46 µM; note: nearly all actives have a fitted effect of over 60% in size
Procedure, shortened: as §1

NIH3T3 = assay: as above; conditions: MCC and control cell lines, CellTiter-Glo viability, 72 h; at 44.8 µM (top of the series) unless noted
Procedure, shortened: as §1

SMILES	Potency (MCC-13)	Potency (MCC-26)	Potency (MKL-1)	Potency (MKL-2)	Potency (UISO)	Potency (C33A)	Potency (CAOV3)	Potency (CASKI)	Potency (Es-2)	Potency (HeLa)	Potency (Hek293T)	Potency (JEG-3)	Potency (OV90)	Potency (PA-1)	Potency (SKOV3)	Potency (Tov-21-G)	Potency (Tov112D)	Potency (WaGa)	outcome (NIH3T3)
CN1CCCCC1CCN1c2ccccc2Sc2ccc(S(C)=O)cc21 (stereo not given)	inactive	inactive	inactive	inactive	inactive	inactive	inactive	inactive	inactive	inactive	inactive	inactive	inactive	inactive	inactive	inactive	inactive	–	–
CC(CN1c2ccccc2Sc2ccccc21)N(C)C (stereo not given)	inactive	inactive	inactive	inactive	–	inactive	–	inactive	inactive	inactive	inactive	inactive	–	inactive	inactive	inactive	inactive	–	–
Nc1cc(=O)[nH]c(N)n1	inactive	inactive	inactive	inactive	inactive	inactive	inactive	–	inactive	inactive	inactive	inactive	inactive	–	inactive	inactive	inactive	inactive	–
COc1ccc2c(c1)C(=O)N(CCc1ccc(S(=O)(=O)NC(=O)NC3CCCCC3)cc1)C(=O)C2(C)C	inactive	inactive	inactive	inactive	inactive	inactive	–	inactive	inactive	inactive	inactive	inactive	inactive	inactive	inactive	inactive	inactive	inactive	–
CS(=O)(=O)c1ccc([C@@H](O)[C@@H](CF)NC(=O)C(Cl)Cl)cc1	inactive	inactive	inactive	inactive	inactive	inactive	–	inactive	inactive	inactive	inactive	inactive	inactive	inactive	inactive	–	inactive	inactive	–
CC(C)C(=O)c1c(C(C)C)nn2ccccc12	inactive	inactive	inactive	inactive	inactive	inactive	inactive	inactive	inactive	inactive	inactive	inactive	inactive	inactive	inactive	inactive	inactive	inactive	–
C=Cc1c(C)c2cc3[nH]c(cc4nc(cc5nc(cc1[nH]2)C(C)=C5CCC(=O)O)C(CCC(=O)O)=C4C)c(C)c3C=C	inactive	inactive	inactive	inactive	inactive	inactive	inactive	inactive	inactive	inactive	inactive	inactive	inactive	inactive	–	inactive	inactive	inactive	–
Nc1nc2c(ncn2CCC(CO)CO)c(=O)[nH]1	inactive	inactive	inactive	inactive	inactive	inactive	–	inactive	inactive	inactive	inactive	inactive	inactive	inactive	inactive	inactive	inactive	inactive	inactive
COc1cc(C(=O)N2CCOCC2)cc(OC)c1OC	inactive	inactive	inactive	inactive	inactive	inactive	–	inactive	inactive	inactive	inactive	inactive	inactive	inactive	inactive	inactive	inactive	inactive	inactive
CN1[C@@H]2CC[C@H]1CC(OC(=O)C(O)c1ccccc1)C2 (stereo not given in full)	inactive	inactive	inactive	inactive	inactive	inactive	inactive	inactive	inactive	inactive	inactive	inactive	inactive	inactive	inactive	inactive	inactive	inactive	inactive
CC(=O)Oc1ccc(C2(c3ccc(OC(C)=O)cc3)C(=O)Nc3ccccc32)cc1	inactive	inactive	inactive	inactive	–	inactive	inactive	inactive	inactive	inactive	inactive	inactive	8.91 µM (active)	inactive	inactive	–	–	inactive	–
c1ccc(CN(CC2=NCCN2)c2ccccc2)cc1	inactive	inactive	inactive	inactive	inactive	inactive	–	inactive	inactive	inactive	inactive	inactive	inactive	inactive	inactive	inactive	inactive	inactive	inactive
CC(C(O)c1ccc(O)cc1)N1CCC(Cc2ccccc2)CC1 (stereo not given)	inactive	inactive	inactive	inactive	inactive	inactive	inactive	inactive	inactive	inactive	inactive	inactive	–	inactive	inactive	inactive	inactive	inactive	–
